# According to PubChem BioAssay (NCATS):
# Where “and” joins values, the source holds several entries; their conditions need not be identical. Equal entries are not always repeated. Inconclusive results are not listed. Calls of active or inactive are those of the source. Unless noted, calls come from the whole dose curve; as a rule, active = well fitted curve in the direction sought with a large enough effect; inconclusive = small, poorly fitted or top-dose-only effect, or another doubt; inactive = no such curve, though single readings can be large; an effect the other way counts as inactive or inconclusive.
# Key:
# [1] = target: Cytochrome P450 2D6 (Homo sapiens) (UniProt P10635); assay: Cytochrome P450 family 2 subfamily D member 6 (CYP2D6) small molecule antagonists: luciferase biochemical (cell-free) qHTS assay (AID 1645840; active = well fitted curve in the direction sought with a large enough effect in the repeat runs; an effect the other way counts as inactive or inconclusive; note: nearly all actives have a fitted effect of over 55% in size; note: potency is the fitted concentration of half-maximal effect; for activity change, negative = inhibition: % is set by controls: 0 for no effect and ±100 for the full control effect)
# Procedure, shortened: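 P450-Glo CYP2D6 system: proluciferin substrate converted by enzyme to luciferin, read by luminescence proportional to activity. Enzyme-substrate mix with compound 10 min at room temperature, then NADPH regeneration 1 h before detection reagent.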
# [2] = target: Cytochrome P450 2C9 (Homo sapiens) (UniProt P11712); assay: Cytochrome P450 family 2 subfamily C member 9 (CYP2C9) small molecule antagonists: luciferase biochemical (cell-free) qHTS assay (AID 1645842; active = well fitted curve in the direction sought with a large enough effect in the repeat runs; an effect the other way counts as inactive or inconclusive; note: nearly all actives have a fitted effect of over 55% in size; note: potency is the fitted concentration of half-maximal effect; for activity change, negative = inhibition: % is set by controls: 0 for no effect and ±100 for the full control effect)
# Procedure, shortened: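 P450-Glo CYP2C9 system: proluciferin substrate with enzyme in mix containing 0.4% BSA, 10 min at room temperature, then NADPH regeneration solution added and incubated 1 h at 37C. Detection reagent stopped reaction; luminescence read after 20 min as RLU.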
# [3] = Primary qHTS for inhibitors of nuclear receptor binding SET domain protein 2 (NSD2) in an isogenic RCH-ACV NSD2 p.E1099K mutant (9B) (AID 1645876); note: nearly all actives have a fitted effect of over 70% in size; note: potency is the fitted concentration of half-maximal effect
# [4] = Primary qHTS for inhibitors of nuclear receptor binding SET domain protein 2 (NSD2) in an RCH-ACV wild type WT cells (2C) (AID 1645877); note: nearly all actives have a fitted effect of over 70% in size; note: potency is the fitted concentration of half-maximal effect
# [5] = NCATS anti-infectives library activity on the primary C. elegans qHTS viability assay (AID 1745855; calls by dose curve; note: potency is the fitted concentration of half-maximal effect)
# Procedure, shortened: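 GFP read-out by 488 nm laser cytometry at day 0, 3 and 7, gated on object perimeter, area and peak intensity, scored viability of PE254-GFP-FLuc worms exposed to compound in S medium with bacterial capsules at 21 °C.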
# [6] = target: Glutathione peroxidase 1 (Homo sapiens) (UniProt P07203); assay: Primary qHTS Assay for Inhibitors of Recombinant Selenoprotein Glutathione Peroxidase 1 (GPX1) (AID 1845191); note: nearly all actives have a fitted effect of over 65% in size; note: potency is the fitted concentration of half-maximal effect
# Procedure, shortened: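 GR-coupled readout: NADPH consumption tracked by fluorescence, ex 340/em 450 nm, at t=0 and after 15 min at RT. Final mix 10 nM GPX1, 1 mM GSH, 0.5 mM CHP, 0.5 mM NADPH, 100 nM GR, 0.01% BSA, following 30 min enzyme–compound preincubation.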
# [7] = NCATS anti-infectives library activity on HEK293 viability as a counter-qHTS vs the C. elegans viability qHTS (AID 1745854); note: % is set by controls: 0 for no effect and ±100 for the full control effect
# Procedure, shortened: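 Cytotoxicity counter-screen to a worm viability qHTS: CellTiter-Glo luminescence read 10 min after reagent addition. Compounds (final up to 41.7 uM, a 1:5 dilution series) incubated 24 hr at 37C with 1,500 HEK293 cells per well; digitonin control.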
# [8] = target: Catechol O-methyltransferase (Homo sapiens) (UniProt P21964); assay: Confirmatory Screen for Target Class Profiling of Small Molecule Inhibitors of Methyltransferases (AID 1745852); conditions: MTase-Glo luminescence, SAH detection, recombinant enzyme; measured here: COMT max response; stronger effect = lower value; for activity change, negative = inhibition: % is set by controls: 0 for no effect and ±100 for the full control effect
# [9] = target: Guanidinoacetate N-methyltransferase (Homo sapiens) (UniProt Q14353); assay: as above; conditions: activity change, negative = inhibition: at 57.3 µM (top of the series) unless noted
# [10] = target: Nicotinamide N-methyltransferase (Homo sapiens) (UniProt P40261); assay: as above; conditions: MTase-Glo luminescence, SAH detection, recombinant enzyme; measured here: NNMT max response; stronger effect = lower value
# [11] = target: Phenylethanolamine N-methyltransferase (Homo sapiens) (UniProt P11086); assay: as above; conditions: MTase-Glo luminescence, SAH detection, recombinant enzyme; measured here: PNMT max response; stronger effect = lower value
# Chain of Phenylethanolamine N-methyltransferase (Homo sapiens) (P11086 whole entry, looked up): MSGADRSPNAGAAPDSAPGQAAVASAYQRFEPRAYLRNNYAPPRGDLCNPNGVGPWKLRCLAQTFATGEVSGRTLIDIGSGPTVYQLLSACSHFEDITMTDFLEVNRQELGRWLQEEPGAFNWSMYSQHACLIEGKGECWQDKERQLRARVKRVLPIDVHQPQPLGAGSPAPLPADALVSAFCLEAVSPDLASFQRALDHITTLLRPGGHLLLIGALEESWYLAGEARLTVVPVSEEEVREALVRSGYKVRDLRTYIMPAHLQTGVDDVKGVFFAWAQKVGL
# Chain of Cytochrome P450 2D6 (Homo sapiens) (P10635 whole entry, looked up): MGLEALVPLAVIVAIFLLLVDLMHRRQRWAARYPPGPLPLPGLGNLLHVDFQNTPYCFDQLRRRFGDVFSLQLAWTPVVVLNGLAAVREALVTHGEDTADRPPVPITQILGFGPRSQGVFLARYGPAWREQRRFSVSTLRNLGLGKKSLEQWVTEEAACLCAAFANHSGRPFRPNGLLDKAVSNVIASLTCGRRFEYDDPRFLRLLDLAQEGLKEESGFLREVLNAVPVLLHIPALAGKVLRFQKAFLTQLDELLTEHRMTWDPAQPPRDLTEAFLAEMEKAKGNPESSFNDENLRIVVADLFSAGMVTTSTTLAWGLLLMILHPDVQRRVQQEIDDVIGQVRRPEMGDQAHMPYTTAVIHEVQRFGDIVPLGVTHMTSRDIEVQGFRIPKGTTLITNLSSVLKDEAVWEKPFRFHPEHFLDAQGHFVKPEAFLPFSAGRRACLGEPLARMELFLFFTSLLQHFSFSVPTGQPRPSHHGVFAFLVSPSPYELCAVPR
# Chain of Glutathione peroxidase 1 (Homo sapiens) (P07203 whole entry, looked up): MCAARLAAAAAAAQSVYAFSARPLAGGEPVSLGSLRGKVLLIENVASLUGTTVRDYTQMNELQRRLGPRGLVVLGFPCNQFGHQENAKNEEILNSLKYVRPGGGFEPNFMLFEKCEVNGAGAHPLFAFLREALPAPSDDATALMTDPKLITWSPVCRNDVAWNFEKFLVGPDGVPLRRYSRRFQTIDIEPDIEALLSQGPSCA
# Chain of Cytochrome P450 2C9 (Homo sapiens) (P11712 whole entry, looked up): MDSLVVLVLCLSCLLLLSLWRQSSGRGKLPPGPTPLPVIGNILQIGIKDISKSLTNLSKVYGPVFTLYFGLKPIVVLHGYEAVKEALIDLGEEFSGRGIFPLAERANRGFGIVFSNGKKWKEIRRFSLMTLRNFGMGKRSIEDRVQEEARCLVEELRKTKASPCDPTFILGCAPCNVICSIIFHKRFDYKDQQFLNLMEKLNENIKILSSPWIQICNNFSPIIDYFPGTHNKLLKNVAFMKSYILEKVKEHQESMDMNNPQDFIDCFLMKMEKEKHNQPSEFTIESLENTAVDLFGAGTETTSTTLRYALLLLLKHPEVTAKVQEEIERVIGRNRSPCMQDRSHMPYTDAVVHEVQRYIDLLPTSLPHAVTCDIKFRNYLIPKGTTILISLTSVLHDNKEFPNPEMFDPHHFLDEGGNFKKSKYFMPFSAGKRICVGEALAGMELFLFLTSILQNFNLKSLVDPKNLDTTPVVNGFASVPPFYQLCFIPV
# Chain of Nicotinamide N-methyltransferase (Homo sapiens) (P40261 whole entry, looked up): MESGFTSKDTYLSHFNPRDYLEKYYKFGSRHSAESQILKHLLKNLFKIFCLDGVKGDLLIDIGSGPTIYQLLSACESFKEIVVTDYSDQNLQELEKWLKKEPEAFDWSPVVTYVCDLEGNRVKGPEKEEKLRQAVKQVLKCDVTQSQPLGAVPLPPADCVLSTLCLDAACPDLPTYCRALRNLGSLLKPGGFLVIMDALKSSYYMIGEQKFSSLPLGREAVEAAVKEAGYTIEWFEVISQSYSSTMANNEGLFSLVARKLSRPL
# Chain of Catechol O-methyltransferase (Homo sapiens) (P21964 whole entry, looked up): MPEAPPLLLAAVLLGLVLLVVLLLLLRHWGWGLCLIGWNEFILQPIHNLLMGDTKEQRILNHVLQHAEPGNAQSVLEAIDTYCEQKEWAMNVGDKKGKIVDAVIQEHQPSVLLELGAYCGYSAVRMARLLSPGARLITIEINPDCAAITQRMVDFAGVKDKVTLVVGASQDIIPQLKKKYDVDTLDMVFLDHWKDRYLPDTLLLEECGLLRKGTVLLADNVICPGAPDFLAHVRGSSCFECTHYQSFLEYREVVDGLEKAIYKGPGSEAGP
smiles,measurement,setting,value
Cc1cc(C)c(Nc2ccnc(Nc3ccc(C#N)cc3)n2)c(C)c1,Potency,[1],10.7 µM (active)
same,Potency,[2],3.79 µM (active)
same,Potency,[3],4.09 µM (active)
same,Potency,[4],4.09 µM (active)
same,Potency,[5],5.15 µM (active)
same,Potency,[6],inactive
CN1CCC(Nc2nc(Nc3ccc(Oc4ccccc4)cc3)c3c(=O)[nH]cc(Br)c3n2)CC1,Potency,[1],5.35 µM (active)
same,Potency,[2],16.9 µM (active)
same,Potency,[3],1.83 µM (active)
same,Potency,[4],0.916 µM (active)
same,Potency,[6],inactive
CC(C)CCC(=O)CC1c2ccccc2C(=O)N1c1ccc2ccc(Cl)nc2n1 (configuration not stated),Potency,[1],inactive
same,Potency,[2],1.51 µM (active)
same,Potency,[3],inactive
same,Potency,[4],inactive
same,Potency,[6],inactive
Cc1ccc(C(=O)N(CCCN)C(c2oc3cc(Cl)ccc3c(=O)c2Cc2ccccc2)C(C)C)cc1 (configuration not stated),Potency,[1],10.7 µM (active)
same,Potency,[2],10.7 µM (active)
same,Potency,[3],inactive
same,Potency,[4],inactive
same,Potency,[6],inactive
Cc1cccc(Oc2cnc(=O)[nH]c2)c1,Potency,[1],inactive
same,Potency,[2],inactive
same,Potency,[3],inactive
same,Potency,[4],inactive
same,Potency,[6],inactive
CCc1cc(CN2CC(C(=O)O)C2)sc1-c1noc(-c2ccc(Oc3ccccc3)cc2)n1,Potency,[1],inactive
same,Potency,[2],inactive
same,Potency,[3],10 µM (active)
same,Potency,[4],10 µM (active)
same,Potency,[6],inactive
O=C(/C=C/c1cccc(S(=O)(=O)Nc2ccccc2)c1)NO,Potency,[1],21.3 µM (active)
same,Potency,[2],10.7 µM (active)
same,Potency,[3],356 nM (active) and 296 nM (active)
same,Potency,[4],252 nM (active) and 332 nM (active)
same,Potency,[7],inactive
same,Potency,[6],inactive
COc1cc(NC(=O)Nc2cccc(CNC(=O)O[C@H]3CCOC3)c2)ccc1-c1cnco1,Potency,[1],0.338 µM (active)
same,Potency,[2],0.0379 µM (active)
same,Potency,[3],0.459 µM (active)
same,Potency,[4],0.728 µM (active)
same,activity,[8],-5.78%
same,"activity change, negative = inhibition",[9],-0.888%
same,activity,[10],-9.19%
same,activity,[11],-5.11%
same,Potency,[6],inactive
CN1CCc2nc(C(=O)N[C@@H]3C[C@@H](C(=O)N(C)C)CC[C@@H]3NC(=O)C(=O)Nc3ccc(Cl)cn3)sc2C1,Potency,[1],inactive
same,Potency,[2],inactive
same,Potency,[3],inactive
same,Potency,[4],inactive
same,Potency,[7],inactive
same,Potency,[6],inactive
O=S(=O)(NCC1CC1)c1ccc(Nc2nccc(N3CCCc4cc(O)ccc43)n2)cc1,Potency,[1],8.49 µM (active)
same,Potency,[2],1.07 µM (active)
same,Potency,[3],1.15 µM (active)
same,Potency,[4],1.15 µM (active)
same,Potency,[6],inactive
O=C(CCc1nnc2n(Cc3ccc(Cl)cc3)c(=O)c3ccccc3n12)NCCC1=CCCCC1,Potency,[1],7.56 µM (active)
same,Potency,[2],4.77 µM (active)
same,Potency,[3],inactive
same,Potency,[4],inactive
same,Potency,[6],inactive
CC(C)(C)Nc1nc2cc(Cl)c(Cl)cc2nc1S(C)(=O)=O,Potency,[1],6.01 µM (active)
same,Potency,[2],5.35 µM (active)
same,Potency,[3],1.29 µM (active)
same,Potency,[4],0.409 µM (active)
same,Potency,[6],inactive
c1ccc(-c2ncc(CN3CCN(c4ncccn4)CC3)[nH]2)cc1,Potency,[1],0.952 µM (active)
same,Potency,[2],2.13 µM (active)
same,Potency,[3],inactive
same,Potency,[4],inactive
same,Potency,[6],inactive
Cn1cc(S(=O)(=O)c2ccc(Cl)cc2)c2cccc(N3CCNCC3)c21,Potency,[1],13.5 µM (active)
same,Potency,[2],8.49 µM (active)
same,Potency,[3],18.3 µM (active)
same,Potency,[4],11.5 µM (active)
same,Potency,[6],inactive
Cn1c(=O)n(-c2ccc(C(C)(C)C#N)cc2)c2c3cc(C#Cc4cccnc4)ccc3ncc21,Potency,[1],inactive
same,Potency,[2],0.522 µM (active)
same,Potency,[3],0.0178 µM (active)
same,Potency,[4],0.0142 µM (active)
same,Potency,[6],inactive
Nc1ccc(-c2cccc3c(=O)cc(N4CCOCC4)oc23)cc1,Potency,[1],inactive
same,Potency,[2],9.52 µM (active)
same,Potency,[3],1.63 µM (active)
same,Potency,[4],1.83 µM (active)
same,Potency,[6],inactive
Cc1cccc(S(=O)(=O)N2CCC[C@@H]2CCN2CCC(C)CC2)c1,Potency,[1],2.39 µM (active)
same,Potency,[2],inactive
same,Potency,[3],inactive
same,Potency,[4],inactive
same,Potency,[6],inactive
O=C(Nc1ccccc1)N1CCN(Cc2ccc3ccccc3n2)CC1,Potency,[1],inactive
same,Potency,[2],10.7 µM (active)
same,Potency,[3],inactive
same,Potency,[4],inactive
same,Potency,[6],inactive
C[C@@H]1CN(Cc2ccccc2)C[C@H]1c1nc2c(cnn2C2CCOCC2)c(=O)[nH]1,Potency,[1],inactive
same,Potency,[2],inactive
same,Potency,[3],inactive
same,Potency,[4],inactive
same,Potency,[6],inactive
O=[N+]([O-])c1cccc2[nH]c(CNc3nc(N4CCOCC4)nc4c3ncn4-c3ccsc3)nc12,Potency,[1],inactive
same,Potency,[2],0.952 µM (active)
same,Potency,[3],0.0649 µM (active)
same,Potency,[4],0.0649 µM (active)
same,Potency,[6],inactive
O=C(Nc1nc2ccccc2n1CCc1ccccc1)c1ccccc1,Potency,[1],inactive
same,Potency,[2],8.49 µM (active)
same,Potency,[3],6.49 µM (active)
same,Potency,[4],5.15 µM (active)
same,Potency,[6],inactive
CC(=O)N1CCN(C(=O)Cc2ccc(Nc3ncc(F)c(Nc4ccc(C(=O)Nc5ccccc5Cl)cc4)n3)cc2)CC1,Potency,[1],inactive
same,Potency,[2],0.477 µM (active)
same,Potency,[3],1.63 µM (active)
same,Potency,[4],2.05 µM (active)
same,Potency,[6],inactive
COc1ccc(-c2ccc3c(N4CCOCC4)nc(N4CC(C)OC(C)C4)nc3n2)cc1CO (configuration not stated),Potency,[1],inactive
same,Potency,[2],6.74 µM (active)
same,Potency,[3],0.205 µM (active)
same,Potency,[4],0.291 µM (active)
same,Potency,[6],18 µM (active)
O=C(NCc1cccc(O)c1)Nc1nc(-c2ccncc2)cs1,Potency,[1],0.849 µM (active)
same,Potency,[2],0.301 µM (active)
same,Potency,[3],9.34 µM (active)
same,Potency,[4],2.35 µM (active)
same,Potency,[6],inactive
COc1ccc(-c2cnc(-c3cccc4c3-c3ccccc3C4=O)o2)cc1,Potency,[1],inactive
same,Potency,[2],0.657 µM (active)
same,Potency,[3],0.0893 µM (active)
same,Potency,[4],0.0893 µM (active)
same,Potency,[6],inactive
